Screening results from PubChem.
Only some compounds are listed: those with a hit (about 3.1% of all), similar ones and a draw of the others.
Vif-A3F inh: blocks the Vif interaction with APOBEC3F | HeLa A3F-eYFP + Vif (tagged APOBEC3F with the HIV-1 protein that degrades it), YFP fluorescence increase | Potency, µM (top dose mostly 46.1 µM), for inactives: top-dose activity, negative = active | actives 0.2% (n = 390,000); further: potency means the concentration at half of the fitted maximal effect; % of control where 0% means no effect; nearly all actives have a fitted effect of over 65% in size
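Fluorescence increase (Ex 488/Em 500-530) after overnight compound treatment at 37 deg C flags inhibition of Vif-driven A3F-eYFP loss in stable HeLa A3F-eYFP/Vif cells seeded overnight beforehand.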
TSHR antag: antagonists of human thyroid stimulating hormone receptor; TSHR-expressing cells, TSH-stimulated cAMP HTRF, 2 h; active compounds read low; P16473; actives 0.2% (n = 330,000); activity change, negative = inhibition, % at 11.5 µM;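 active means activity change below a set negative limit, meaning inhibition stronger than a set level, cut at about -70% in these data; inconclusive means activity change between two set negative limits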; further: on the % scale 0 is the no-effect control and ±100 the full control effect
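Competitive HTRF cAMP read-out (cryptate anti-cAMP antibody, cAMP-d2; 30 min, room temperature) in freshly harvested TSHR cells. Compounds added before TSH at EC80 (4nM final), followed by 2 hours' incubation at 37 deg C.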
VDR inh: inhibitors of human vitamin D receptor; VDR-SRC2-3 peptide fluorescence polarization, 2 h; Potency, µM, without a hit: max response, negative = inhibition, hits mostly inhibitors; actives 0.93% (n = 400,000); further: potency means the concentration at half of the fitted maximal effect; on the % scale 0 is the no-effect control and ±100 the full control effect
Target sequence (P11473 whole entry, looked up): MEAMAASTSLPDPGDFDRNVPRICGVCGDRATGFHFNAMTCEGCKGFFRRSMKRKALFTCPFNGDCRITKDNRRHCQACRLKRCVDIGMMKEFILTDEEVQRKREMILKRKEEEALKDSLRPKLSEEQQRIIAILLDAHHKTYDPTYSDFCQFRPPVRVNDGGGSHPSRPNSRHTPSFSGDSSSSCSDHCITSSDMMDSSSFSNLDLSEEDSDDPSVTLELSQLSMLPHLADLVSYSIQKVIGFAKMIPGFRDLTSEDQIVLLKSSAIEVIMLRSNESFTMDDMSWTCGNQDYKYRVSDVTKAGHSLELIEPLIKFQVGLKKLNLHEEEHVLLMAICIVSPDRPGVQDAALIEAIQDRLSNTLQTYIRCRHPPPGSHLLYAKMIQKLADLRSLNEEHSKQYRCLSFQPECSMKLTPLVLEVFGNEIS
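FP read-out; VDR + SRC2-3 coactivator peptide; 23 nl compound by pintool; 2 h RT incubation; reagents held at 4 deg C, protected from light.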
PLK1 PBD block: PLK1 (human) polo-box domain binding inhibition | actives 2.8% (n = 360,000) | AID 720504 | Plk1 PBD binding of FITC phosphopeptide, fluorescence polarization | Potency, µM, for the others: max response, negative = inhibition, actives largely listed as inhibitors; further: potency means the concentration at half of the fitted maximal effect; series mostly up to about 57 µM; on the % scale 0 is the no-effect control and ±100 the full control effect; nearly all actives have a fitted effect of over 65% in size
Vif-APOBEC3G blk: inhibitors of Vif-APOBEC3G interaction; Q9HC16; HeLa A3G-eYFP + Vif (tagged APOBEC3G with the HIV-1 protein that degrades it), YFP fluorescence, overnight; Potency, µM (series often up to 46.1 µM), inactives show at the top dose activity, negative = active, usual class: inhibitors; actives 0.076% (n = 410,000); further: potency means the concentration at half of the fitted maximal effect; on the % scale 0 is the no-effect control and ±100 the full control effect; nearly all actives have a fitted effect of over 60% in size
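Read-out is eYFP fluorescence (Ex 488/Em 500-530) from Vif-expressing HeLa A3G-eYFP cells; more signal means A3G escaped Vif-mediated degradation. Cells plated overnight, compound pinned in, incubated overnight at 37 deg C.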
* = called active by the depositor; ? = inconclusive; nt = not tested or not shown. Unless noted, the call rests on the fitted dose curve; in most records, active means well fitted curve in the direction sought with a large enough effect; inconclusive means small, poorly fitted or top-dose-only effect, or another doubt; inactive means no such curve, though single readings can be large; an effect the other way counts as inactive or inconclusive.

SMILES	Vif-A3F inh	TSHR antag	VDR inh	PLK1 PBD block	Vif-APOBEC3G blk
C[C@H](NC(=O)[C@@H]1Cc2ccccc2CN1)C(=O)NCC1CCCO1 (stereo partly drawn)	1%	-7	-19%	30µM*	1%
COc1ccccc1N1CCN(CCCCN2C(=O)C3CCCCN3C2=O)CC1 (stereo not drawn)	6%	-8	?	8.4µM*	0%
N/C(=N/OC(=O)c1cccc([N+](=O)[O-])c1)c1cccc([N+](=O)[O-])c1	3%	1	1%	4%	1%
Cc1ccc(S/C(=N/S(=O)(=O)c2ccc(Cl)cc2)c2ccccc2)cc1	nt	nt	?	nt	-1%
COc1ccccc1N1CCN(C(=S)Nc2ccc(S(=O)(=O)N3CCOCC3)cc2)CC1	-1%	-20	-1%	-11%	3%
Cc1nn(-c2ccccn2)c2c1C(=O)C(Br)CC2 (stereo not drawn)	12%	-2	18µM*	3µM*	0%
Cc1ccc(C(=O)Nc2ncc3c(Cl)cccc3n2)cc1	-5%	12	-22%	21µM*	?
CCOC(=O)N1CC=C2C(C#N)=C(N)C(C#N)(C#N)[C@H](c3cccs3)C2C1 (stereo partly drawn)	-19%	-12	-9%	-14%	-10%
COc1cccc(C(=O)NC(=S)Nn2cnnc2)c1OC	2%	12	0%	24µM*	0%
Cc1ccc(C(=O)Nc2sc(C)c(-c3ccccc3)c2C(N)=O)cc1[N+](=O)[O-]	0%	-8	-26%	19µM*	0%
CCCCNC(=O)c1cccc(NC(=O)c2nsc3ccccc23)c1	-3%	nt	6%	nt	-3%
Cc1cc2ccccc2cn1	nt	nt	nt	nt	3%
COc1cc(/C=N/N2C(=O)CSC2=S)cc(Br)c1O	?	-4	?	?	-26%
CN(Cc1cc2ccccc2[nH]c1=O)C(=O)c1cccs1	13%	6	-8%	-14%	2%
COC(=O)C1=C(C)N(Cc2ccccc2)C(=O)N[C@H]1c1cccc(C(F)(F)F)c1	-6%	-1	-23%	-11%	1%
COc1ccc(CNc2ccnc(-c3c(C)noc3C)n2)c(OC)c1	nt	nt	-27%	nt	nt
CNc1c(Br)cc(C(O)C2=CCc3ccccc32)cc1Br (stereo not drawn)	nt	nt	nt	nt	5%
COc1ccc(-n2nnnc2SCC(=O)N2CCN(C(=O)c3ccco3)CC2)cc1OC	3%	8	-23%	19µM*	0%
CC(NC(=O)c1ccc(Cn2cc([N+](=O)[O-])cn2)cc1)c1ccccc1 (stereo not drawn)	4%	11	?	27µM*	-5%
COCCNC(=O)/C(C#N)=C/c1ccc(N2CCOCC2)o1	-10%	-9	8%	85%	-12%
CN(c1ccc(Cl)cc1)c1cc(=O)n(C)c2ccccc12	-3%	-17	-3%	-13%	-19%
O=C(O)CCN1C(=O)C(=C2CCCCCC2)SC1=S	0%	-26	-25%	?	-11%
Cc1ccc(C(=O)Oc2oc(-c3ccccc3)nc2C=Nc2ccc(N(C)C)cc2)cc1	?	24	-21%	72%	1%
CC(C)N(C(=O)COC(=O)c1cncc(Br)c1)C(C)C	3%	9	?	21µM*	2%
COc1ccc(-c2csc(NC(=O)CSc3n[nH]c(N)n3)n2)cc1	1%	-2	-16%	27µM*	-2%
N#C/C(=C/c1cccn1-c1cccc(C(=O)O)c1)c1ccc(Cl)cc1	14%	-31	?	30µM*	3%
CN(C)c1ccc(/C=C/c2ccnc3ccc(I)cc23)cc1	nt	nt	nt	nt	8.9µM*
N#Cc1c(N)nc(SCC(=O)OCc2ccccc2)c(C#N)c1-c1ccco1	2%	-78*	6%	-1%	-3%
